According to paper PMC5540273 (PLoS ONE, 2017):

Tests used:
Settings in all cases: concentration: 1 μM,replicates: in singlicate; n = 1
[1] = tested on: TYK2(JH2domain-pseudokinase)
TYRO3 = tested on: TYRO3
ULK1 = tested on: ULK1
ULK2 = tested on: ULK2
ULK3 = tested on: ULK3
VEGFR2 = tested on: T1, VEGFR2
T1 construct: gene KDR

VPS34 = tested on: T2, VPS34
T2 construct: gene PIK3C3

VRK2 = tested on: VRK2
WEE1 = tested on: WEE1
WEE2 = tested on: WEE2
WNK1 = tested on: WNK1
WNK2 = tested on: WNK2
WNK3 = tested on: WNK3
WNK4 = tested on: WNK4
YANK1 = tested on: T3, YANK1
T3 construct: gene STK32A

YANK2 = tested on: T4, YANK2
T4 construct: gene STK32B

YANK3 = tested on: T5, YANK3
T5 construct: gene STK32C

YES = tested on: T6, YES
T6 construct: gene YES1

YSK1 = tested on: T7, YSK1
T7 construct: gene STK25

YSK4 = tested on: T8, YSK4
T8 construct: gene MAP3K19
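Note: KINOMEscan kinase panel screen.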

SMILES | %Inh [1] | %Inh (TYRO3) | %Inh (ULK1) | %Inh (ULK2) | %Inh (ULK3) | %Inh (VEGFR2) | %Inh (VPS34) | %Inh (VRK2) | %Inh (WEE1) | %Inh (WEE2) | %Inh (WNK1) | %Inh (WNK2) | %Inh (WNK3) | %Inh (WNK4) | %Inh (YANK1) | %Inh (YANK2) | %Inh (YANK3) | %Inh (YES) | %Inh (YSK1) | %Inh (YSK4)
CC(=O)Nc1nc2cnc(Nc3cc(NC(=O)c4cccc(CC(C)(C)C#N)c4)ccc3C)nc2s1 | 28% | 0% | 30% | 0% | 11% | 63% | 11% | 0% | 0% | 15% | 0% | 47% | 0% | 26% | 1% | 12% | 9% | 17% | 0% | 40%
COc1cc2nccc(Nc3ccc(Oc4ccccc4)cc3)c2cc1OC.Cl [GI261656] | 12% | 0% | 0% | 0% | 0% | 23% | 10% | 5% | 0% | 0% | 0% | 0% | 42% | 28% | 7% | 0% | 0% | 79% | 0% | 0%
O=C(Nc1cccc(Oc2ccc3nccn3n2)c1)Nc1cccc(C(F)(F)F)c1 | 1% | 0% | 0% | 0% | 3% | – | 14% | 0% | 0% | 9% | 0% | 0% | 0% | 20% | 0% | 0% | 0% | 0% | 0% | 96.1%
C[C@@H]1CNc2c(sc3ccc4nc(-c5ccncc5)ccc4c23)C(=O)N1 | 59% | 0% | 26% | 27% | 0% | 13% | 0% | 0% | 0% | 0% | 0% | 0% | 0% | 0% | 21% | 0% | 17% | 0% | 0% | 56%
O=c1[nH]cc(-c2ccc(O)cc2)c2sc(-c3ccncc3)cc12 [GSK1033723] | 16% | 8% | 8% | 2% | 6% | 0% | 0% | 0% | 3% | 0% | 1% | 26% | 18% | 10% | 10% | 0% | 14% | 5% | 0% | 98.8%
CCn1c(-c2nonc2N)nc2cncc(Br)c21 [SB-738004] | 18% | 0% | 14% | 13% | 3% | 37% | 36% | 35% | 13% | 0% | 0% | 8% | 31% | 39% | 0% | 7% | 8% | 0% | 0% | 99.7%
C[C@@H](Oc1cc(-n2cnc3ccc(-c4ccncc4)cc32)sc1C(N)=O)c1ccccc1Cl [GSK483724] | 42% | 0% | 6% | 0% | 7% | 8% | 96.4% | 0% | 46% | 1% | 46% | 63% | 79% | 51% | 18% | 1% | 28% | 16% | 2% | 68%
CN(c1ccc2c(c1)nc(NCc1ccc(F)cc1)n2C)c1ccnc(Nc2ccc(CS(C)(=O)=O)cc2)n1.Cl [GW813244] | 12% | 4% | 28% | 13% | 21% | 98.3% | 30% | 6% | 0% | 7% | 17% | 3% | 13% | 0% | 0% | 0% | 0% | 7% | 4% | 99.3%
CCn1c(-c2nonc2N)nc2cncc(CNC3CCNCC3)c21.Cl [SB-747651] | 47% | 0% | 17% | 0% | 6% | 0% | 0% | 9% | 8% | 7% | 14% | 0% | 34% | 21% | 3% | 0% | 40% | 11% | 0% | 87%
C[C@@H]1CNc2c(sc3ccc4nc(-c5ccc(O)cc5)ccc4c23)C(=O)N1 | 23% | 0% | 38% | 63% | 24% | 11% | 9% | 17% | 17% | 0% | 0% | 2% | 0% | 11% | 0% | 9% | 1% | 0% | 0% | 46%
N#Cc1cccc(C(=O)NC2CCN(c3ccnc(Nc4ccc(F)cc4)n3)C2)c1 (stereo not drawn) [GSK1379708] | 12% | 0% | 7% | 0% | 0% | 0% | 0% | 0% | 12% | 6% | 0% | 0% | 12% | 76% | 2% | 0% | 10% | 0% | 0% | 16%
CCOC(=O)N1CCC(n2cnc(-c3ccc(F)cc3)c2-c2ccnc(N)n2)CC1 [SB-219952] | 67% | 20% | 4% | 26% | 8% | 3% | 35% | 27% | 0% | 0% | 28% | 72% | 45% | 0% | 15% | 15% | 0% | 10% | 0% | 9%
COc1cccc(CNC(=O)NC2CCN(c3ccnc(Nc4cc(OC)c(OC)c(OC)c4)n3)C2)c1 (stereo not drawn) [GSK1379765] | 43% | 0% | 0% | 0% | 90% | 13% | 0% | 0% | 30% | 9% | 4% | 33% | 34% | 43% | 0% | 0% | 7% | 7% | 0% | 37%
COC(=O)c1cccc(NC(=O)NC2CCN(c3ccnc(NCc4ccc(F)cc4)n3)CC2)c1 [GSK1379860] | 5% | 17% | 20% | 0% | 15% | 8% | 17% | 7% | 8% | 8% | 10% | 9% | 18% | 31% | 0% | 0% | 0% | 8% | 0% | 9%
CCN1CCN(CCCC(=O)Nc2n[nH]c3nc(-c4ccc(O)cc4)c(Br)cc23)CC1 [SB-731579] | 0% | 0% | 0% | 0% | 6% | 0% | 0% | 69% | 0% | 29% | 0% | 0% | 0% | 0% | 0% | 0% | 0% | 0% | 0% | 85%
Cl.Cl.NC[C@H](CC1CCCCC1)NC(=O)c1ccc(-c2ccnc3[nH]ccc23)s1 [GSK1581428] | 0% | 0% | 31% | 0% | 13% | 0% | 9% | 26% | 8% | 30% | 0% | 0% | 0% | 7% | 68% | 43% | 35% | 5% | 0% | 99.7%
COC(=O)Nc1nc2cc(Oc3ccc(NC(=O)Nc4cc(C(F)(F)F)ccc4Cl)cc3)ccc2[nH]1.Cl [GW697465] | 30% | 3% | 17% | 0% | 10% | 64% | 35% | 4% | 8% | 11% | 8% | 11% | 49% | 48% | 0% | 0% | 13% | 29% | 4% | 84%
